The list is not random: actives were taken first. Their share in the collection is about 4.2%.
Tau fil binding: binders of human tau filaments | P10636 | recombinant tau filaments, thioflavin S fluorescence, 15 h; filaments grown with octadecylsulfate alongside compound | Potency, µM (titrated, usually from 57.1 µM) | 2% of 71,000 active | AID 596;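 note: actives lower thioflavin S fluorescence by blocking filaments or displacing dye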
Target sequence (P10636 whole entry, looked up): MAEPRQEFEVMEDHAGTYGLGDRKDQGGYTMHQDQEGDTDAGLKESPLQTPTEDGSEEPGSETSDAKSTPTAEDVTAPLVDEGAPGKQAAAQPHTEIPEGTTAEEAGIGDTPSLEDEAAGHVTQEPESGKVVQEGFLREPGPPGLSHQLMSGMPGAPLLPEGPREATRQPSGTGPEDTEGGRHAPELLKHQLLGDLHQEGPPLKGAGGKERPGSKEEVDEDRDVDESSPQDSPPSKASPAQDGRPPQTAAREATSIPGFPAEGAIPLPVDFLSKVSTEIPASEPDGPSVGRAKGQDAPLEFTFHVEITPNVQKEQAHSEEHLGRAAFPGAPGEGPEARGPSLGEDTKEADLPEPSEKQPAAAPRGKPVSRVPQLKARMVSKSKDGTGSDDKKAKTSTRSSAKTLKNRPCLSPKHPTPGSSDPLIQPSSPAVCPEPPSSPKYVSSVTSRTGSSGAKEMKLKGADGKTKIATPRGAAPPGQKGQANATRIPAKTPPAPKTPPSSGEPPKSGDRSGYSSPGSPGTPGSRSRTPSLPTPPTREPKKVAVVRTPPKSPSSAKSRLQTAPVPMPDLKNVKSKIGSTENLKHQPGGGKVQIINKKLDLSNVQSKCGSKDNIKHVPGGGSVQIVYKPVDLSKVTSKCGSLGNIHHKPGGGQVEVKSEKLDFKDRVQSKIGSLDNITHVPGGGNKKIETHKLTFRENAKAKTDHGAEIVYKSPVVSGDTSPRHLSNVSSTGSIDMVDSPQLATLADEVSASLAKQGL
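Recombinant tau protein (human, 1 uM final) plus 30 uM ODS in HEPES pH 7.4 with NaCl, DTT and thioflavine S. Compound present from the start; fluorescence at 510 nm after 15 h, 37 C.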
ERK AVP block: blocks ERK signaling stimulated by vasopressin | HEK293-V1b, vasopressin-stimulated pERK AlphaScreen | Potency, µM (highest dose often 57.5 µM), usual class: inhibitors | 0.99% of 72,000 active | AID 995; note: nearly all actives have a fitted effect of over 55% in size
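HEK293 cells stably expressing V1b receptor, preincubated 30 min at 37 °C with compound, then stimulated 5 min with 25 nM vasopressin. Phospho-ERK by AlphaScreen SureFire after 5 h RT; normalized to DMSO and vasopressin; AC50 by Hill fit.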
Hsp90 Hop PPI: changes Hsp90-Hop TPR2A binding signal, up or down. Potency, µM (highest dose often 57 µM). 0.44% of 71,000 active. AlphaScreen TPR2A-His6 binding biotin-Hsp90 C-terminal peptide. AID 595; active = well fitted curve in either direction with a large enough effect; inconclusive = small, poorly fitted or top-dose-only effect, or another doubt
ALOX15 inhib: 15-hLO (ALOX15) enzyme inhibition. P16050. purified 15hLO-1, xylenol orange hydroperoxide absorbance. Potency, µM (series often up to 57.1 µM), actives largely listed as inhibitors. 1.4% of 74,000 active; note: nearly all actives have a fitted effect of over 55% in size
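Purified human 15hLO-1 (40 nM) in 25 mM Hepes pH 7.5, 0.01% Triton X-100, preincubated 15 min RT with compound, then 50 uM arachidonic acid for 6 min. Hydroperoxide read by ferrous/xylenol orange, 30 min; 573/405 nm absorbance ratio gave progress.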
TsaE inh: inhibitors of E. coli YjeE (TsaE) | 0.05% of 71,000 active | Potency, µM | purified YjeE enzyme, qHTS inhibition assay
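Fluorescence polarization of a BODIPY Texas Red–ADP probe (2 uM) bound to purified YjeE (10 uM) was read after 15 min room-temperature incubation with compounds. Loss of polarization marks inhibitors; ADP serves as titrated control.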
DNA Pol III inh: inhibitors of bacterial DNA polymerase III holoenzyme; reconstituted DNA polymerase III holoenzyme replication, biochemical; Potency, µM (doses to about 57.1 µM); 0.25% of 71,000 active; AID 603
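Reconstituted *E. coli* holoenzyme (0.35 nM Pol III, 1 nM beta, 154 nM SSB, 2 nM primase) was preincubated with compound for 15 min at RT. Synthesis on 1.4 nM ssM13Gori ran 35 min, then was stopped with PicoGreen/EDTA and read as dsDNA fluorescence.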
Large screens that a line does not name were inactive; ! = not active in a repeat. Unless noted, calls come from the whole dose curve; as a rule, active = well fitted curve in the direction sought with a large enough effect; inconclusive = small, poorly fitted or top-dose-only effect, or another doubt; inactive = no such curve, though single readings can be large; an effect the other way counts as inactive or inconclusive.

Nc1ncnc2nc(-c3ccc(N4CCOCC4)nc3)cc(-c3cccc(Br)c3)c12	ALOX15 inhib 10µM (no result: Tau fil binding, Hsp90 Hop PPI, TsaE inh, DNA Pol III inh)
CSc1nc2cc(S(=O)(=O)N3CCCCC3)ccc2s1	none
CCCS(=O)(=O)N1CCCC(C(=O)NC2CCCC(C)C2C)C1 (stereo not drawn)	none
COC(=O)c1cc(-c2c[nH]c3ccccc23)n[nH]1	none
CCOc1ccccc1OCCCCCc1c(C)n[nH]c1C	ERK AVP block inconclusive
O=c1cc(-c2cccc(O)c2)oc2cccc(O)c12	none (no result: Tau fil binding, Hsp90 Hop PPI, TsaE inh, DNA Pol III inh)
O=C(NC12CC3CC(CC(C3)C1)C2)c1cc2nc(-c3ccco3)cc(C(F)(F)F)n2n1	Tau fil binding 12.6µM
CC(=O)C1=C(C)NC(SCC(=O)c2ccccc2)=C(C#N)C1CC(C)C (stereo not drawn)	ALOX15 inhib 3.98µM
O=C(Nc1ccc2c(c1)OCO2)c1cnn2c(C(F)(F)F)cc(-c3ccco3)nc12	Tau fil binding 0.501µM
Clc1ccc2nc(-c3ccccc3)[nH]c2c1	ERK AVP block 25µM (no result: Tau fil binding, Hsp90 Hop PPI, TsaE inh, DNA Pol III inh)
O=C(c1ccc(Br)o1)N1CCN(c2ccc3nnc(-c4ccccc4)n3n2)CC1	Hsp90 Hop PPI inconclusive, ALOX15 inhib 15.8µM, TsaE inh inconclusive
COc1cc(/C=C(\C#N)C(=O)c2ccc(O)c(O)c2)cc(I)c1O	ERK AVP block inconclusive, Hsp90 Hop PPI inconclusive, ALOX15 inhib 1µM
COc1ccc(C2CC(=O)N3CN(c4ccccc4F)CSC3=C2C#N)cc1OC (stereo not drawn)	ERK AVP block inconclusive, Hsp90 Hop PPI inconclusive, ALOX15 inhib 0.32µM
COCCn1c(=O)c(-c2ccc(OC)cc2)nc2cnc(N3CCN(C)CC3)nc21	none
COc1cccc(Nc2ncc3nc(C)c(=O)n(C)c3n2)c1	Tau fil binding 13µM
COc1ccc(-c2nsc(SCC(=O)Nc3cc(C)on3)n2)cc1	ALOX15 inhib inconclusive
O=C(Nc1ccc(Cl)cc1)Nc1ccc2c(c1)N1CCN=C1S2	ERK AVP block 31.6µM
O=C(c1cnn2c(C(F)(F)F)cc(-c3ccco3)nc12)N1CCCc2ccccc21	Tau fil binding inconclusive
CC(=O)Nc1ccccc1-c1nc2ccc(C(=O)N3CCN(c4ccccc4)CC3)cc2[nH]c1=O	Tau fil binding 16µM, ERK AVP block inconclusive
COC(=O)CCc1c(C)c(C(=O)c2ccco2)c2ccccn12	Hsp90 Hop PPI inconclusive, ALOX15 inhib 7.94µM
Brc1ccccc1-c1nnc(CSc2nnnn2-c2ccccc2)o1	none
N#CCCn1c(=O)c(-c2ccc(Cl)cc2)nc2cnc(N3CCNCC3)nc21	Tau fil binding 4µM
CCOC(=O)c1cc2c(=O)n3ccccc3nc2n(Cc2ccccc2)c1=N	Tau fil binding 1.6µM
COc1cccc(-c2nc(NC3CCNCC3)c3ccccc3n2)c1	ERK AVP block inconclusive, ALOX15 inhib inconclusive, DNA Pol III inh 32µM
Cc1n[nH]c2ccccc2c1=O	none
CC[C@H](C)C(=O)O[C@H]1CCC=C2C=C[C@H](C)[C@H](CC[C@@H]3C[C@H](O)CC(=O)O3)[C@H]21	none
O=C(c1ncn[nH]1)N1CCN(c2nc(-c3ccccc3)cs2)CC1	ERK AVP block inconclusive, Hsp90 Hop PPI inconclusive
Cc1ccc(OCC(=O)Nc2ccc(N3CCCC3)cc2)cc1C	Tau fil binding 1.58µM, ERK AVP block inconclusive, Hsp90 Hop PPI inconclusive, ALOX15 inhib 5.01µM
CC(C)C12CC[C@@]3(CC[C@H]4[C@@](C)(CCC[C@]4(C)C(=O)O)[C@@H]3C1)[C@@H](CN)C2	none
O=C(CNCC1CCCO1)Nc1ccc(N2CCCCCC2)cc1 (stereo not drawn)	Tau fil binding 31.6µM, ERK AVP block inconclusive
Cc1ccc2c(c1)-c1c(cnn1CC(=O)N1CCCN(Cc3ccccc3F)C1)CO2	none
CCOC(=O)C(C)(C)Sc1nc2c(cnn2-c2ccc(C)cc2)c(=O)[nH]1	none
CN1CCN(c2nc3c(c(=O)n(C)c(=O)n3C)n2CCSc2nc3ccccc3s2)CC1	ALOX15 inhib 1.58µM (no result: ERK AVP block)
Clc1ccc(-c2ccc(-c3nn4c(-c5ccco5)nnc4s3)o2)cc1	Tau fil binding 25µM, ALOX15 inhib 16µM
COc1ccccc1CNc1nc(-c2cccnc2)nc2ccccc12	ERK AVP block inconclusive, ALOX15 inhib 25.1µM
CN1CCN(c2ncc3nc(-c4ccc(Cl)cc4)c(=O)n(Cc4cccs4)c3n2)CC1	Tau fil binding 2µM, ERK AVP block inconclusive
Cc1cc(C)c(C#N)c(SCC(=O)OC2CCCCC2)n1	Hsp90 Hop PPI 31.6µM
CCOc1ccc(NC(=O)CSc2nnc(COc3c(C)cccc3C)o2)cc1	none
CC(=O)N1CCC2(CCCN(Cc3nccs3)C2)CC1	none
O=C(O)c1cccnc1C(=O)O	Tau fil binding inconclusive, Hsp90 Hop PPI 3.16µM
COc1ccc(N2CCN(CCCNC(=O)CC3Oc4ccc(C)cc4NC3=O)CC2)cc1 (stereo not drawn)	Tau fil binding 25.1µM
CC(=O)Nc1ccc(Cc2ccc3[nH]c(=O)cc(C)c3c2)cc1	none
CCC/C=C(\CCC)C(NC(=O)OCC(C)C)c1ccc(C(=O)OC)cc1 (stereo not drawn)	Hsp90 Hop PPI inconclusive (no result: ALOX15 inhib)
O=S(=O)(c1ccc(SCCO)nc1)N1CCCC1	none
CCN(CC)S(=O)(=O)c1cc(C(=O)Nc2nncs2)c(Cl)cc1Cl	ERK AVP block 32µM
Brc1ccccc1-c1nnc(COc2ncnc3c2cnn3-c2ccccc2)o1	ERK AVP block 32µM
CCN(CC)c1ccc(C(=O)n2cnc3ccccc32)cc1	none (no result: Tau fil binding, ERK AVP block, Hsp90 Hop PPI, TsaE inh, DNA Pol III inh)
CCCC(=O)NCCCCNC(=O)CCC	none
COc1ccccc1N1CCN(C(CNC(=O)c2ccco2)c2cccnc2)CC1 (stereo not drawn)	none (no result: ERK AVP block)
CCOC(=O)COc1cccc2c(=O)n(CC(=O)NCc3ccc4c(c3)OCO4)ccc12	none (no result: ERK AVP block)
COC(=O)c1ccccc1NS(=O)(=O)c1ccc2c3c(cccc13)C(=O)N2	Tau fil binding 15.8µM
Cc1ccc(O)c(-c2cc(C(F)(F)C(F)F)[nH]n2)c1	ALOX15 inhib inconclusive
O=C(Nc1ccc(-c2cn3ccsc3n2)cc1)c1ccc(F)c(S(=O)(=O)N2CCOCC2)c1	ERK AVP block 12.6µM
O=C(Nc1ccc(F)cc1)N(Cc1ccco1)Cc1cc2cc3c(cc2[nH]c1=O)OCO3	ERK AVP block 20µM
C#CCCCO/N=C1/C[C@@H](O)[C@@H](O)[C@@H]2[C@@H]3C(=O)N(C4CCCCC4)C(=O)[C@H]3CC[C@@H]12	none (no result: Tau fil binding, Hsp90 Hop PPI, TsaE inh, DNA Pol III inh)
Cc1nnc(SCc2ccc(Cl)cc2Cl)[nH]c1=O	none
Oc1ccccc1CNc1nc2ccccc2n1CCN1CCCCC1	ALOX15 inhib 12.6µM
Cn1c(=O)c2c(nc(CN3CCC(C(N)=O)CC3)n2Cc2c(F)cccc2Cl)n(C)c1=O	none
CN(C)CCCN1c2ccccc2Sc2ccc(Cl)cc21	Tau fil binding 5µM, ERK AVP block inconclusive

Compound activity as filed in PubChem.
